Inconclusive results are not listed. Active and inactive are the calls of the source. The calls were made as follows, unless noted: active = hit-call score of the fitted dose curve at least 0.9, where 1 is the maximum; inactive = score below 0.9.

Test [1] deals with Paired box protein Pax-6 (Homo sapiens) (UniProt P26367). Nature of the test: ATG_Pax6_CIS: Attagene CIS-FACTORIAL HepG2 Assay for human Paired Box 6 (PAX6) (AID 2282956). Particulars: HepG2 CIS-FACTORIAL PAX6 reporter transcription, RNA readout; actives raise or lower the signal. Summed up: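 Transient MRTU transfection of HepG2 → compound exposure 24 h → TriZol RNA, oligo(dT) RT → PCR, 6-FAM primer extension, HpaI cut → capillary electrophoresis; activity fitted both directions against DMSO.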

Test [2] can be described thus: ATG_PXRE_CIS: Attagene CIS-FACTORIAL HepG2 Assay for human Pregnane X Receptor Element (PXRE) (AID 2282957). Particulars: HepG2 Attagene CIS-FACTORIAL PXRE reporter, mRNA; actives raise or lower the signal. Summed up:
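Transiently transfected HepG2 cells were dosed and incubated for 24 h. RNA was then isolated, DNase-treated, reverse-transcribed and reporter sequences amplified. Labeled, HpaI-digested fragments were quantified by capillary electrophoresis against DMSO.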

The nature of test [3]: ATG_PPRE_CIS: Attagene CIS-FACTORIAL HepG2 Assay for human Peroxisome Proliferator-activated Response Element (PPRE) (AID 2282958). Particulars: HepG2 PPRE cis-element reporter, Attagene transcription factor profiling; actives raise or lower the signal. In outline: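 PPRE activity in HepG2: transient cis-reporter transfection, 24 h compound incubation, reporter mRNA by RT-PCR and CE fluorescence; gain/loss fitted against DMSO.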

A short description of test [4]: ATG_RORE_CIS: Attagene CIS-FACTORIAL HepG2 Assay for human RAR-related Orphan Receptor Element (RORE) (AID 2282959). Particulars: HepG2 Attagene cis-factorial RORE reporter, mRNA; actives raise or lower the signal. Summed up: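 A 24-hour exposure of transfected HepG2 hepatoma cells precedes RNA isolation and reporter RT-PCR. Labeled products are digested with HpaI and resolved by capillary electrophoresis, with gain or loss of signal scored relative to DMSO.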

The nature of test [5]: ATG_Sox_CIS: Attagene CIS-FACTORIAL HepG2 Assay for human SRY-box transcription factor (SOX) (AID 2282960). Particulars: HepG2 Attagene cis-factorial SOX reporter, mRNA; actives raise or lower the signal. In outline: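 HepG2, cis reporter units, 24 h exposure. Reporter mRNA: RT-PCR → FAM labelling → HpaI → CE fluorescence. Bidirectional fit vs DMSO.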
Test [6] deals with Transcription factor Sp1 (Homo sapiens) (UniProt P08047). In words: ATG_Sp1_CIS: Attagene CIS-FACTORIAL HepG2 Assay for human Specificity Protein 1 (Sp1) (AID 2282961). Particulars: HepG2 Sp1 cis-reporter transcription, actives raise or lower the signal. Summed up:
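Liver-derived HepG2 cells, cis-element reporter library, 24 h treatment; RNA isolated, cDNA amplified with reporter-specific primers, FAM-labeled fragments sized on capillary analyzer. DMSO baseline, bidirectional curve fit.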

Test [7] in a line: ATG_SREBP_CIS: Attagene CIS-FACTORIAL HepG2 Assay for human Sterol Regulatory Element Binding (SREBP) (AID 2282962). Particulars: HepG2 Attagene cis-factorial SREBP reporter, mRNA; actives raise or lower the signal. Summed up: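 Transfected HepG2 (cis-regulated reporter library, endogenous TFs) → compound 24 h → total RNA → oligo(dT) RT → reporter-specific PCR → FAM primer extension, HpaI cut → CE fluorescence. Fit bidirectional vs DMSO.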

In test [8] the target is Signal transducer and activator of transcription 3 (Homo sapiens) (UniProt P40763). Nature of the test: ATG_STAT3_CIS: Attagene CIS-FACTORIAL HepG2 Assay for human Signal Transducer and Activator of Transcription 3 (STAT3) (AID 2282963). Particulars: HepG2, Attagene cis-factorial STAT3 reporter transcription; actives raise or lower the signal. In outline: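 HepG2 cells transiently transfected with cis-element-driven multiple reporter transcription units; after 24 h chemical exposure, reporter mRNA measured by RT-PCR, 6-FAM primer-extension labelling, HpaI digestion and capillary electrophoresis. Bidirectional fitting versus DMSO baseline.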

A short description of test [9]: ATG_TA_CIS: Attagene CIS-FACTORIAL HepG2 Assay for human TA Basal Promoter (AID 2282964). Particulars: HepG2 Attagene CIS-factorial TA basal promoter reporter; actives raise or lower the signal. In outline: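 HepG2 cells transiently transfected with multiple reporter units under cis promoter elements, reporting endogenous transcription factor activity; this endpoint tracks the TA basal promoter as background control. Reporter mRNA after 24 h dosing measured by RT-PCR/capillary electrophoresis; bidirectional fits versus DMSO.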

A short description of test [10]: ATG_TCF_b_cat_CIS: Attagene CIS-FACTORIAL HepG2 Assay for human T-Cell-Factor with beta-catenin (TCF/b-cat) (AID 2282965). Particulars: HepG2 TCF/beta-catenin cis-reporter transcription, actives raise or lower the signal. Summed up:
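In this cis-format system, transfected HepG2 cells report endogenous transcription factor activity. Readout after 24 h exposure is reporter transcript abundance from RT-PCR and capillary electrophoresis, analysed for gain or loss of signal versus DMSO.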

The nature of test [11]: ATG_TAL_CIS: Attagene CIS-FACTORIAL HepG2 Assay for human TAL Basal Promoter (AID 2282966).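 Also: background control endpoint measuring basal TAL promoter reporter mRNA not a specific factor.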 Particulars: HepG2 Attagene cis-factorial TAL promoter reporter; actives raise or lower the signal. In outline: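 Readout: reporter mRNA, fluorescence by CE. System: HepG2, transient multi-reporter transfection, endogenous TF activity. Exposure: 24 h. Analysis: bidirectional, DMSO-normalized; background control.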

Test [12] is described as follows: ATG_TGFb_CIS: Attagene CIS-FACTORIAL HepG2 Assay for human Transforming Growth Factor (TGF) (AID 2282967). Particulars: HepG2 Attagene CIS TGFb reporter, mRNA transcription; actives raise or lower the signal. Summed up:
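HepG2 cells transiently transfected with cis-promoter-driven multiple reporter units measure endogenous TF activity; reporter mRNA quantified at 24 h by RT-PCR, FAM labeling, HpaI digestion and capillary electrophoresis. Bidirectional fit vs DMSO.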

Test [13] can be described thus: ATG_VDRE_CIS: Attagene CIS-FACTORIAL HepG2 Assay for human Vitamin D Receptor Element (VDRE) (AID 2282968). Particulars: HepG2 VDRE cis-reporter transcription, actives raise or lower the signal. Summed up: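 HepG2 cells transiently transfected with cis-element reporter units, dosed 24 h; reporter mRNA measured by RT-PCR, 6-FAM labeling, HpaI digestion and capillary electrophoresis. Activity fitted bidirectionally against DMSO baseline.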

The target in test [14] is Estrogen receptor (Homo sapiens) (UniProt P03372). In words: ATG_ERa_TRANS: Attagene TRANS-FACTORIAL HepG2 Assay for human Estrogen Receptor alpha (ERa) (AID 2282970; active = hit-call score of the fitted dose curve at least 0.9, where 1 is the maximum). Particulars: HepG2 Attagene TRANS ERa GAL4 reporter, mRNA. Summed up:
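Transactivation via ERa-Gal4 chimera in HepG2; 24 hour incubation; reporter mRNA detected by fluorescence RT-PCR and capillary electrophoresis.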

The target in test [15] is X-box-binding protein 1 (Homo sapiens) (UniProt P17861). Nature of the test: ATG_Xbp1_CIS: Attagene CIS-FACTORIAL HepG2 Assay for human X-box Binding Protein 1 (XBP1) (AID 2282972). Particulars: HepG2 XBP1 cis-element reporter, Attagene multiplex; actives raise or lower the signal. Summed up: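 HepG2, transient MRTU transfection (cis-promoter driven), 24 h compound exposure. Total RNA → oligo(dT) RT → PCR → 6-FAM labeling → HpaI cut → CE. Bidirectional fit vs DMSO.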

Test [16] deals with Androgen receptor (Homo sapiens) (UniProt P10275). Nature of the test: ATG_AR_TRANS: Attagene TRANS-FACTORIAL HepG2 Assay for human Androgen Receptor (AR) (AID 2282973; active = hit-call score of the fitted dose curve at least 0.9, where 1 is the maximum). Particulars: HepG2 Attagene TRANS-FACTORIAL AR reporter transcription. Summed up: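 Transfected HepG2, 24 h treatment, chimeric NR-Gal4 driving GAL4-UAS reporters. mRNA induction by RT-PCR/capillary electrophoresis fluorescence; DMSO as negative control and baseline.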

Test [17] is described as follows: ATG_M_19_TRANS: Attagene TRANS-FACTORIAL HepG2 Assay for M19 Transcription Factor (Internal Marker) (AID 2282974; active = hit-call score of the fitted dose curve at least 0.9, where 1 is the maximum). Particulars: HepG2 Attagene TRANS-FACTORIAL M19 internal marker reporter. In outline:
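Transfected HepG2 (GAL4-UAS MRTUs), 24 h compound, TriZol RNA, DNase-treated RT, reporter PCR, FAM label, HpaI digest, CE fluorescence; gain vs DMSO.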

Paired box protein Pax-6 (Homo sapiens), sequence (P26367 whole entry, looked up): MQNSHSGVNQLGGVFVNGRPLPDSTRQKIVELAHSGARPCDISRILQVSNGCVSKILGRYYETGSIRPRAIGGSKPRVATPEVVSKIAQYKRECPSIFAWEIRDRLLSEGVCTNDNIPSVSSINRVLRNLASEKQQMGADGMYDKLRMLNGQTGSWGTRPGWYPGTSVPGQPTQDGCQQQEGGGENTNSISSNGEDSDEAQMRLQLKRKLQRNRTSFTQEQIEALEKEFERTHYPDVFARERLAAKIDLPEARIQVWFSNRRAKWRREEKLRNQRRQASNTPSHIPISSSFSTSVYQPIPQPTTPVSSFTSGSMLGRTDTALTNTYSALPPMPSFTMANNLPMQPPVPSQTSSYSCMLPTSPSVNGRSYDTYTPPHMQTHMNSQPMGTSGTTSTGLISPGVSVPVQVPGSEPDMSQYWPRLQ
Estrogen receptor (Homo sapiens), sequence (P03372 whole entry, looked up, the tested form may be a part): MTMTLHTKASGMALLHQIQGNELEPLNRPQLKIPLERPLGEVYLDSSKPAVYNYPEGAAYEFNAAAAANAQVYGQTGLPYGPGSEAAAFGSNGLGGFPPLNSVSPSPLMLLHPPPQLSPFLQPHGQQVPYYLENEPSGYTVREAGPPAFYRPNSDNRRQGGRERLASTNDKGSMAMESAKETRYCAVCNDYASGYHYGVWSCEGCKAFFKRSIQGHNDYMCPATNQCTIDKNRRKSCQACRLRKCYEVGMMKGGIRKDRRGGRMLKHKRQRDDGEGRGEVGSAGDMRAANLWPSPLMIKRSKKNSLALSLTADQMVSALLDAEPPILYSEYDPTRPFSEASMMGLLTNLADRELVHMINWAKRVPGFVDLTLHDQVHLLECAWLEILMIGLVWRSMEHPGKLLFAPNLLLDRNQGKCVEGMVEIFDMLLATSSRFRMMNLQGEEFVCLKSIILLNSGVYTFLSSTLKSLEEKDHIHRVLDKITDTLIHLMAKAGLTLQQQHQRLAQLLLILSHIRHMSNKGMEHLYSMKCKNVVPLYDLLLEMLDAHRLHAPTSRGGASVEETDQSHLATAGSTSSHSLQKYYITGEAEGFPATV
Transcription factor Sp1 (Homo sapiens), sequence (P08047 whole entry, looked up, the tested form may be a part): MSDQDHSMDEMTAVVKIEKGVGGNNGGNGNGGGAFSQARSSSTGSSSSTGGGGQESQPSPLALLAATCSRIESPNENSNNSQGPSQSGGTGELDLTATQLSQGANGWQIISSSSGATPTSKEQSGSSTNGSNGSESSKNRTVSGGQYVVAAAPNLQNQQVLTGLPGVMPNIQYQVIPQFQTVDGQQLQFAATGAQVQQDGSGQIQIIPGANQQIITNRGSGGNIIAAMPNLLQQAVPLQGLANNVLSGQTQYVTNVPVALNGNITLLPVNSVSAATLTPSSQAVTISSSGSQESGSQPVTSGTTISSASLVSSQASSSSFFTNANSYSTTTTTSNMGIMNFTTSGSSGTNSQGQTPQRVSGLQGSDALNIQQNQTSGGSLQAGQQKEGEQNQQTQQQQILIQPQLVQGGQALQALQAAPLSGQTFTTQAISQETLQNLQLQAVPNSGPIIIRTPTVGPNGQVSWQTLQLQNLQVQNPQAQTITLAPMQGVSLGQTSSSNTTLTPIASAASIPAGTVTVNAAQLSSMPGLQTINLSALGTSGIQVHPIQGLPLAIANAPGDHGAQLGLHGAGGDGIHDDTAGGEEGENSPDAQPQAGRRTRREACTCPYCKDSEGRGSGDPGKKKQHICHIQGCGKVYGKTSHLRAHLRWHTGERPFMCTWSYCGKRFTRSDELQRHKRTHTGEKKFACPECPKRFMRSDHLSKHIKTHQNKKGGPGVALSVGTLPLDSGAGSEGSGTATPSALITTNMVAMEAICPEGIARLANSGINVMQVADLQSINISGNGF
Signal transducer and activator of transcription 3 (Homo sapiens), sequence (P40763 whole entry, looked up): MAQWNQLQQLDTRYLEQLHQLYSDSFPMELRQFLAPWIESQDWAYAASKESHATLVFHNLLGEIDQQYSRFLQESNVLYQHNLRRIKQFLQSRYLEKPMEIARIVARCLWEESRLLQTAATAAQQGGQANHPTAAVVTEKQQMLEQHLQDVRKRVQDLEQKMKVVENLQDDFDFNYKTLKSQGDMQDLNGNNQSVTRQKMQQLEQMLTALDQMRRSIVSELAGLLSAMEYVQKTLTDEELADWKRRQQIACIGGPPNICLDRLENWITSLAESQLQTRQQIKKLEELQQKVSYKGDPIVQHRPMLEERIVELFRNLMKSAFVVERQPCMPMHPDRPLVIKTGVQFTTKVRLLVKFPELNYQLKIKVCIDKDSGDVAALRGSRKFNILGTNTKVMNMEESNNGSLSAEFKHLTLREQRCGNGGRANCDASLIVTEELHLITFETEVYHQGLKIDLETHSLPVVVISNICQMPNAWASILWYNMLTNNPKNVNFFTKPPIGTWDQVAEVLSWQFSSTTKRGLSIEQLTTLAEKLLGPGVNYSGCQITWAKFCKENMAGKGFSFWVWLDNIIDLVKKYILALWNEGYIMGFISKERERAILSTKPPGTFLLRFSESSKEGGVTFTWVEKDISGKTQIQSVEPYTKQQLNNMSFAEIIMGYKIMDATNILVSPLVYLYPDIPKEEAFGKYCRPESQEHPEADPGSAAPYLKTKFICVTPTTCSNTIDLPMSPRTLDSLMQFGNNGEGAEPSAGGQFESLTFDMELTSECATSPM
X-box-binding protein 1 (Homo sapiens), sequence (P17861 whole entry, looked up): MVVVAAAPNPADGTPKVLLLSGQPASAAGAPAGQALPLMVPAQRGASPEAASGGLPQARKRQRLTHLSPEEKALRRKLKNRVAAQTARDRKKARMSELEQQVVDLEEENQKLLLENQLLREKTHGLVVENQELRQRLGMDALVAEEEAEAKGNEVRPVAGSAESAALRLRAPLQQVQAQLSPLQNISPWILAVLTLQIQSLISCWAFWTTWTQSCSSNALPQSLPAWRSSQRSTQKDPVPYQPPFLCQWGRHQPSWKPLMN
Androgen receptor (Homo sapiens), sequence (P10275 whole entry, looked up, the tested form may be a part): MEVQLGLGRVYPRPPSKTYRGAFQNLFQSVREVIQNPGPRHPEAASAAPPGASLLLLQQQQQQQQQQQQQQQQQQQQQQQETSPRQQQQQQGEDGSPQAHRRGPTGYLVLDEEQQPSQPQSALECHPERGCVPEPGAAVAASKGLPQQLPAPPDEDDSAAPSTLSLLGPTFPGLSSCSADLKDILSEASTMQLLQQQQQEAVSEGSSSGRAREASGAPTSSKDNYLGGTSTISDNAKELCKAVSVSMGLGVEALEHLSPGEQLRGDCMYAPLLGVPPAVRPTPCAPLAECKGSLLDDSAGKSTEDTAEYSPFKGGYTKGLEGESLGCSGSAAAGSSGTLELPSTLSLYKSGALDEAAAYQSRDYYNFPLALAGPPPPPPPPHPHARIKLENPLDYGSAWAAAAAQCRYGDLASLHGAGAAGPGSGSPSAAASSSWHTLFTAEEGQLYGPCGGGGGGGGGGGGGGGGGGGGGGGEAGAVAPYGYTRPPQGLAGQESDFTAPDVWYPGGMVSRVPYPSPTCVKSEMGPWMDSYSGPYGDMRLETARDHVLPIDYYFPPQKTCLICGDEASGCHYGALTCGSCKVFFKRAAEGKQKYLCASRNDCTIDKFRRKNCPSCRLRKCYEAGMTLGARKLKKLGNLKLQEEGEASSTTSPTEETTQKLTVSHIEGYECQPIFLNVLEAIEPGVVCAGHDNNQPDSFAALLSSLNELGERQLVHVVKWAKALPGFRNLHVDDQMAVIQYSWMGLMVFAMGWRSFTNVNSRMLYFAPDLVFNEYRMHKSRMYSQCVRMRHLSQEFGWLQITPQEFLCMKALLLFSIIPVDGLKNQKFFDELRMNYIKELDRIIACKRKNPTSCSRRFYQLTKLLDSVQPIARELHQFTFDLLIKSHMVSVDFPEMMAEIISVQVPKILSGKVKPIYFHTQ

For orientation: AC50 means the concentration at which the activity in the assay is half-maximal. Regarding `Oc1ccc(Cl)cc1Cl`, the compound was classed as inactive in test [1], in test [3], in test [4], in [5], in test [6] and in [7]. The outcome in [8], in test [9], in test [10], in [11], in test [12] and in test [13] was inactive. Also, the compound was classed as inactive in test [15]. Also, the AC50 in test [2] was 64.5 µM (active); in [14], 64 µM (active).
With `c1ccc(-c2ccccc2)cc1`, the result in [1], in test [2], in test [3], in test [4], in test [5] and in [6] was inactive. Besides, the compound was called inactive in [7], in test [8], in [9], in [10], in test [11] and in test [12]. Besides, the outcome in [14], in [15], in test [16] and in [17] was inactive.
Consider `Cc1cc2c3c(c1)C(c1ccccc1)=N[C@@H](NC(=O)c1ccncc1)C(=O)N3CC2`, for which the AC50 in [1] was 100 µM (active); in [2] it was 0.909 µM (active); in [4], 6.95 µM (active); in [6], 181 µM (active); in test [7], 19.9 µM (active); in [9] it was 100 µM (active). The AC50 in test [10] is 35.8 µM (active); in [13], 5.69 µM (active); in test [15], 100 µM (active). Besides, the compound was called inactive in test [3], in [5], in test [8], in test [11], in [12] and in [14]. Also, in test [17], the result was inactive.
As to `CCSC(=O)N(CC)C1CCCCC1`, the result in [1], in test [3], in [4], in test [5], in test [6] and in test [7] was inactive. For the same compound, the compound was called inactive in test [8], in [9], in test [10], in [11], in [12] and in [14]. Further, the compound was called inactive in test [15] and in [17]. In addition, the AC50 in [2] is 12.3 µM (active); in [13] it was 18.1 µM (active).
As to `CCOCCOC(C)=O`, the outcome in test [1], in test [2], in test [3], in test [4], in test [5] and in [6] was inactive. For the same compound, the compound was called inactive in test [7], in test [8], in [9], in [10], in test [11] and in test [12]. Also, the result in test [13] and in test [15] was inactive.
In the case of `O=C(N[C@H]1CN2CCC1CC2)c1cc2ccoc2cn1`, the call in test [1], in test [2], in test [3], in test [4], in test [5] and in test [6] was inactive. Besides, the compound was called inactive in test [7], in test [8], in [9], in [10], in test [11] and in [12]. Also, the call in test [13], in test [14] and in [15] was inactive.

These data come from PubChem BioAssay (EPA / NIEHS).
